Z-AUC data for 35 molecules are collected here from PubChem BioAssay (NCATS).

Structures are written as SMILES. Active and inactive are the calls of the source. The call rests on the fitted dose curve.

One assay in a line: qHTS drug screen for cell cycle checkpoint inhibitors in PARPi-resistant BRCA-mutant ovarian cancer cell lines. (AID 1963452). The following applies: PEO1/OlaR viability, CellTiter-Glo luminescence, 96 h; stronger effect = lower value. The method, boiled down: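 PEO1, PEO4 and PEO1/OlaR ovarian cancer cells, 600 per well, exposed 96 h at 37C to a dilution series. Viability read by CellTiter-Glo luminescence, normalized to DMSO and empty wells; activity summarized as Z-AUC.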
For orientation: qHTS replaces the single test concentration by a dilution series.
With `O=C(c1ccccc1)c1ccc2n1CCC2C(=O)O` (centres undefined), the Z-AUC was 1.02 (inactive).

Consider `Clc1ccc(C(Cn2ccnc2)OCc2ccc(Sc3ccccc3)cc2)c(Cl)c1` (centres undefined), for which the Z-AUC is -1.08 (inactive).

Take `Cc1cc(O)c2c(c1)C(=O)c1cc(O)cc(O)c1C2=O`: the Z-AUC was 0.333 (inactive). Same read-out and setting: under `S=c1nc[nH]c2nc[nH]c12` stands -0.8 (inactive); under `CCCS(=O)c1ccc2nc(NC(=O)OC)[nH]c2c1` (centres undefined), -0.279 (inactive). For `Cc1ccc(S(=O)(=O)NC(=O)NN2CC3CCCC3C2)cc1` (centres undefined), the Z-AUC was 1.31 (inactive). The same measure, in the same setting: the result for `O=Nc1c(-c2c(O)[nH]c3cc(Br)ccc23)[nH]c2ccccc12` reads -0.607 (inactive); that for `CC(=O)N1CCN(c2ccc(OC[C@H]3CO[C@](Cn4ccnc4)(c4ccc(Cl)cc4Cl)O3)cc2)CC1`, 0.477 (inactive); that for `CN(C)C(=O)[C@H](O)[C@H](Cc1ccccc1)NC(=O)c1cc2cc(Cl)ccc2[nH]1`, -0.181 (inactive). The same measure, in the same setting: under `O=C(CCc1ccc(O)cc1)c1c(O)cc(O)cc1O` stands -0.868 (inactive); under `Cc1cccc(CN2CCN(C(c3ccccc3)c3ccc(Cl)cc3)CC2)c1` (centres undefined), -1.46 (inactive); under `O=C(NOCC1CC1)c1ccc(F)c(F)c1Nc1ccc(I)cc1Cl`, 0.682 (inactive). Still for that read-out and setting: the result for `C[C@H](Cc1ccc(O)c(O)c1)[C@@H](C)Cc1ccc(O)c(O)c1` reads 1.18 (inactive); that for `CCN(CC)C(=S)SSC(=S)N(CC)CC`, 0.318 (inactive). For `COCCCN1CCC(NC(=O)c2cc(Cl)c(N)c3c2OCC3)CC1`, the Z-AUC is 1.78 (inactive). The same measure, in the same setting: under `c1cnc2cc3c(cc2n1)C1CNCC3C1` stands -0.725 (inactive); under `NC(=NCc1ccccc1)NC(=O)c1nc(Cl)c(N)nc1N`, -0.929 (inactive); under `CCOC(=O)C1=C[C@@H](OC(CC)CC)[C@H](NC(C)=O)[C@@H](N)C1`, 0.109 (inactive). The same measure, in the same setting: under `Cc1ccc(Nc2nccc(N(C)c3ccc4c(C)n(C)nc4c3)n2)cc1S(N)(=O)=O` stands 1.07 (inactive); under `Nc1ncn([C@H]2C[C@H](O)[C@@H](CO)O2)c(=O)n1`, 1.63 (inactive); under `Clc1ccc2c(N3CCN(CCCN4CCN(c5ccnc6cc(Cl)ccc56)CC4)CC3)ccnc2c1`, 0.751 (inactive). Same read-out and setting: the result for `COc1cc2c(N3CCN(C(=O)Nc4ccc(OC(C)C)cc4)CC3)ncnc2cc1OCCCN1CCCCC1` reads 1.04 (inactive). `O=c1cc(N2CCOCC2)oc2c(-c3ccccc3)cccc12`: the Z-AUC was 0.98 (inactive). Same read-out and setting: under `Cc1cccc(-c2[nH]ncc2-c2ccc3ncccc3n2)n1` stands -0.435 (inactive); under `Clc1ccc(C(Cn2ccnc2)OCc2c(Cl)cccc2Cl)c(Cl)c1` (centres undefined), 0.975 (inactive); under `CC(C)c1ccc2c(c1)c(SC(C)(C)C)c(CC(C)(C)C(=O)O)n2Cc1ccc(Cl)cc1`, 1.24 (inactive). Consider `O=C(NCC1CCCCN1)c1cc(OCC(F)(F)F)ccc1OCC(F)(F)F` (centres undefined), for which the Z-AUC was -0.39 (inactive). As for `Oc1ccc2ccccc2c1SSc1c(O)ccc2ccccc12`, the Z-AUC was -0.118 (inactive). The same measure, in the same setting: under `NCCCCNCCCN` stands 0.434 (inactive); under `Nc1nc(N)c(N=O)c(OCC2CCCCC2)n1`, -0.0306 (inactive).

Take `COc1ccccc1N1CCN(CCN(C(=O)C2CCCCC2)c2ccccn2)CC1`: the Z-AUC was 0.61 (inactive). The same measure, in the same setting: under `Oc1ccc(-c2nc(-c3ccc(F)cc3)c(-c3ccncc3)[nH]2)cc1` stands 1.12 (inactive). The same measure, in the same setting: under `O=C1NC(=O)C(c2ccccc2[N+](=O)[O-])=C1Nc1ccc(O)c(Cl)c1` stands 0.891 (inactive); under `COc1cc(Nc2c(C#N)cnc3cc(OCCCN4CCN(C)CC4)c(OC)cc23)c(Cl)cc1Cl`, 0.106 (inactive).

Still in this assay, the particulars now being: PEO1/OlaR viability, CellTiter-Glo luminescence, 96 h; measured here: PEO1 parental Z-AUC; stronger effect = lower value.
As to `O=C(c1ccccc1)c1ccc2n1CCC2C(=O)O` (centres undefined), the Z-AUC is 0.719. As for `Clc1ccc(C(Cn2ccnc2)OCc2ccc(Sc3ccccc3)cc2)c(Cl)c1` (centres undefined), the Z-AUC was -0.535.

For `Cc1cc(O)c2c(c1)C(=O)c1cc(O)cc(O)c1C2=O`, the Z-AUC was 0.799. For `S=c1nc[nH]c2nc[nH]c12`, the Z-AUC is -0.506. In the case of `CCCS(=O)c1ccc2nc(NC(=O)OC)[nH]c2c1` (centres undefined), the Z-AUC is -0.314. The same measure, in the same setting: under `Cc1ccc(S(=O)(=O)NC(=O)NN2CC3CCCC3C2)cc1` (centres undefined) stands 0.956; under `O=Nc1c(-c2c(O)[nH]c3cc(Br)ccc23)[nH]c2ccccc12`, -0.18; under `CC(=O)N1CCN(c2ccc(OC[C@H]3CO[C@](Cn4ccnc4)(c4ccc(Cl)cc4Cl)O3)cc2)CC1`, 0.452. Same read-out and setting: the result for `CN(C)C(=O)[C@H](O)[C@H](Cc1ccccc1)NC(=O)c1cc2cc(Cl)ccc2[nH]1` reads 0.139. Consider `O=C(CCc1ccc(O)cc1)c1c(O)cc(O)cc1O`, for which the Z-AUC was -0.361.

Regarding `Cc1cccc(CN2CCN(C(c3ccccc3)c3ccc(Cl)cc3)CC2)c1` (centres undefined), the Z-AUC is -0.604. As for `O=C(NOCC1CC1)c1ccc(F)c(F)c1Nc1ccc(I)cc1Cl`, the Z-AUC is -0.295. Take `C[C@H](Cc1ccc(O)c(O)c1)[C@@H](C)Cc1ccc(O)c(O)c1`: the Z-AUC is 0.707. Turning to `CCN(CC)C(=S)SSC(=S)N(CC)CC`, the Z-AUC was 0.214. Same read-out and setting: under `CCN(CC)CCOc1ccc(Nc2ncc3cc(-c4c(Cl)cccc4Cl)c(=O)n(C)c3n2)cc1` stands -1.55; under `COCCCN1CCC(NC(=O)c2cc(Cl)c(N)c3c2OCC3)CC1`, 1.56.

Take `c1cnc2cc3c(cc2n1)C1CNCC3C1`: the Z-AUC is -0.804. On the same count and under the same terms, under `NC(=NCc1ccccc1)NC(=O)c1nc(Cl)c(N)nc1N` stands -0.393; under `CCOC(=O)C1=C[C@@H](OC(CC)CC)[C@H](NC(C)=O)[C@@H](N)C1`, 0.666; under `Cc1ccc(Nc2nccc(N(C)c3ccc4c(C)n(C)nc4c3)n2)cc1S(N)(=O)=O`, 0.627. The same measure, in the same setting: the result for `Nc1ncn([C@H]2C[C@H](O)[C@@H](CO)O2)c(=O)n1` reads -0.11. Same read-out and setting: under `Clc1ccc2c(N3CCN(CCCN4CCN(c5ccnc6cc(Cl)ccc56)CC4)CC3)ccnc2c1` stands 0.492; under `COc1cc2c(N3CCN(C(=O)Nc4ccc(OC(C)C)cc4)CC3)ncnc2cc1OCCCN1CCCCC1`, 0.804. As for `O=c1cc(N2CCOCC2)oc2c(-c3ccccc3)cccc12`, the Z-AUC came to 0.743. On the same count and under the same terms, the result for `Cc1cccc(-c2[nH]ncc2-c2ccc3ncccc3n2)n1` reads 0.556. On the same count and under the same terms, the result for `Clc1ccc(C(Cn2ccnc2)OCc2c(Cl)cccc2Cl)c(Cl)c1` (centres undefined) reads 0.252; that for `CC(C)c1ccc2c(c1)c(SC(C)(C)C)c(CC(C)(C)C(=O)O)n2Cc1ccc(Cl)cc1`, 0.791; that for `O=C(NCC1CCCCN1)c1cc(OCC(F)(F)F)ccc1OCC(F)(F)F` (centres undefined), -0.839.

With `Oc1ccc2ccccc2c1SSc1c(O)ccc2ccccc12`, the Z-AUC came to 0.665. For `NCCCCNCCCN`, the Z-AUC was 1.13. As to `Nc1nc(N)c(N=O)c(OCC2CCCCC2)n1`, the Z-AUC worked out at 0.757. As to `COc1ccccc1N1CCN(CCN(C(=O)C2CCCCC2)c2ccccn2)CC1`, the Z-AUC worked out at 0.37. On the same count and under the same terms, the result for `Oc1ccc(-c2nc(-c3ccc(F)cc3)c(-c3ccncc3)[nH]2)cc1` reads -0.0618; that for `O=C1NC(=O)C(c2ccccc2[N+](=O)[O-])=C1Nc1ccc(O)c(Cl)c1`, 0.49; that for `COc1cc(Nc2c(C#N)cnc3cc(OCCCN4CCN(C)CC4)c(OC)cc23)c(Cl)cc1Cl`, 0.26.
